Source: PubChem BioAssay (Sanford-Burnham Center for Chemical Genomics)
Sampled rows, rich in hits. Any-hit rate of the full collection: about 2.6%.
A3G deaminase: APOBEC3G DNA deaminase inhibitors, primary screen, biochemical, fluorescence, single-stranded DNA substrate, uHTS; DNA dC->dU-editing enzyme APOBEC-3G (Homo sapiens), Q9HC16; recombinant A3G, ssDNA deamination FAM/TAMRA fluorescence; inhibition, % at 20 µM; hit rate 0.28% among 330,000; AID 493012, 2011;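 active means inhibition of at least 40% at 20 µM, with no more than 30% in the related APOBEC3A deaminase screen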;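 further: plate controls were DMSO wells with A3G for no effect and wells lacking A3G enzyme for full effect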
PABP FP inh: PABP poly(A) RNA binding inhibitors, primary screen, biochemical, fluorescence polarization, uHTS. Polyadenylate-binding protein 1 (Homo sapiens), P11940. calls only at 35 µM. hit rate 1% among 290,000. AID 2014, 2009;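 further: calls also rest on retests at 20 µM and on dose response follow-up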
PABP1 MLLE inh: inhibitors of PABP1 MLLE–PAM2 peptide binding, primary screen, biochemical, fluorescence polarization, FITC-PAM2, GST-MLLE; inhibition, % at 20 µM; AID 588489, 2011; hit rate 0.36% among 360,000; Polyadenylate-binding protein 1 (Homo sapiens), P11940; in the data active means inhibition above about 35%, passing the limit was not always enough;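 further: plate controls were DMSO wells with GST-MLLE for no effect and wells lacking GST-MLLE protein for full effect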
PHOSPHO1 inh: PubChem AID 1565. inhibition, % at 13.3 µM. Phosphoethanolamine/phosphocholine phosphatase (Homo sapiens), Q8TCT1. recombinant PHOSPHO1, absorbance phosphatase assay. hit rate 1.1% among 290,000; in the data active means inhibition above about 60%
APOBEC3A inh: APOBEC3A ssDNA deaminase inhibitors, primary screen, selectivity assay for APOBEC3G inhibitor project, biochemical, FAM/TAMRA oligo cleavage fluorescence; DNA dC->dU-editing enzyme APOBEC-3A (Homo sapiens), P31941; recombinant A3A, FAM/TAMRA ssDNA deamination fluorescence; inhibition, % at 20 µM; hit rate 0.41% among 330,000; AID 493011, 2011;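 active means at least 40% inhibition at 20 µM here, with at most 30% in a related deaminase screen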;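 further: plate controls were A3A with DMSO for no effect and wells lacking A3A enzyme for full effect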
Target sequence (P31941 whole entry, looked up): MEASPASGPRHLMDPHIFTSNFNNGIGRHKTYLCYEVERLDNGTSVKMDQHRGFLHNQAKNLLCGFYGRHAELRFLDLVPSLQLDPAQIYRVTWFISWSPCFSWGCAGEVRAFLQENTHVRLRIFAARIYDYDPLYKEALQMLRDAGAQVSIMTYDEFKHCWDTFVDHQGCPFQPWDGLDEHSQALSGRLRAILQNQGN
eIF4H FP inh: human eIF4H binding inhibitors, primary screen, translation initiation inhibitor project, biochemical, uHTS, fluorescence polarization | Eukaryotic translation initiation factor 4H (Homo sapiens), Q15056 | eIF4H fluorescence polarization binding assay | inhibition, % at 35 µM | hit rate 0.94% among 290,000 | AID 2012, 2009;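 further: calls also rest on retests at 20 µM and on dose response follow-up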
Starred values were filed as active, the others as inactive; i = inactive; ? = inconclusive; / = no result shown; + = active, no number. Unless noted, how the calls were made is not given here.

SMILES	A3G deaminase	PABP FP inh	PABP1 MLLE inh	PHOSPHO1 inh	APOBEC3A inh	eIF4H FP inh
N#Cc1ccc(CN2CCN(c3ccc(S(=O)(=O)N4CCCC4)cn3)CC2)cc1	-4.4	/	7.6	/	-1.7	/
CN(C)c1ccc(/C=C/c2cc[n+](C)cc2)cc1	10.7	i	-154.2	102.0*	38.8	92.6
COc1ccc2nc(/C(C#N)=C\c3ccc(Oc4ccc([N+](=O)[O-])cn4)cc3)[nH]c2c1	-1.0	+	-81.7	11.7	4.1	83.9*
Cc1ccc(-n2c(Cc3ccccc3)n[nH]c2=S)cc1	33.9	i	6.5	101.4*	1.3	-5.2
O=C(c1ccc(C#CC2(O)CCCCC2)cc1)N1CCN(C(c2ccccc2)c2ccccc2)CC1	-1.3	i	-0.5	-51.2	2.9	-10.2
CN(C(=O)COC(=O)c1cn(-c2ccccc2)nc1-c1ccccc1)C1CCS(=O)(=O)C1 (stereo unspecified)	-5.8	?	8.8	19.9	-2.6	+
CC(C)n1c(=S)[nH]c2c1c(=O)[nH]c(=O)n2C	0.2	i	-29.8	62.0*	-7.0	10.3
CCCN1C(=O)c2ccccc2NC1c1ccc(Cl)c(Cl)c1 (stereo unspecified)	-5.6	i	-3.7	15.6	-4.5	-8.2
COc1ccccc1C(=O)NCCNC(=O)c1ccc(C)nc1	-11.1	i	-9.8	19.4	-4.0	3.0
Cc1ccc(-c2nc3ncccn3c2NC2CCCCC2)o1	-5.9	+	-27.2	-1.4	-3.3	53.5*
COc1ccc(CN(C)C(=O)[C@H]2O[C@@H](n3ccc(=O)[nH]c3=O)[C@H](O)[C@@H]2O)cc1OC	/	/	-0.1	/	/	/
COc1ccc(CCNC(=O)c2cc(-c3ccco3)nc3ccccc23)cc1	32.8	+	/	14.7	78.7	74.9*
COc1ccc(CCNC(=O)CSc2nnc(-c3ccco3)c(-c3ccco3)n2)cc1OC	33.2	+	/	0.1	59.8	84.1*
Cc1cccc(NC(=O)CN(CC2CCCO2)C(=O)c2cc(S(=O)(=O)N(C)C)ccc2F)c1C (stereo unspecified)	0.0	/	-9.7	/	0.0	/
O=C(CN1CCN(Cc2ccccc2Cl)CC1)N/N=C/C=C/c1ccco1	-5.5	i	-14.1	11.6	-2.9	0.8
COCc1cc(=O)[nH]c(SCCS(=O)(=O)c2ccc(Cl)cc2Cl)n1	-4.0	i	38.2*	-67.1	-3.7	-1.1
O=C(Nc1ccccc1N1CCOCC1)c1cc(-c2ccco2)nc2ccccc12	8.7	i	8.2	37.6	13.4	81.5*
COC(=O)c1cnc(SCc2ccc([N+](=O)[O-])cc2)n1C	-2.9	i	1.1	-62.7	-0.8	-9.1
O=C(CSc1ccccc1F)NC(=O)NCc1ccco1	26.7	+	-2.0	19.2	29.5	77.0*
Cc1ccc(NC(=O)CN2C(=O)S/C(=C/c3ccncc3)C2=O)cc1	0.0	i	47.9*	17.8	1.4	5.3
COC(=O)c1ccc(C2N=C(c3cccs3)CC(c3ccccc3O)N2)cc1 (stereo unspecified)	-1.6	i	-16.2	-12.7	0.4	-1.8
CN(c1ccccc1C(=O)Nc1ccc(F)c(Cl)c1)S(C)(=O)=O	-1.7	i	3.2	26.0	5.6	-11.3
COc1ccc(S(=O)(=O)N2CCC(NC(=O)Nc3ccc(C)cc3)CC2)cc1	-0.2	i	-5.0	60.5*	0.1	-0.5
O=C(c1ccc(N2CCOCC2)c([N+](=O)[O-])c1)N1CCCC(C(F)(F)F)C1 (stereo unspecified)	-7.8	/	7.1	/	-0.9	/
CC(C)(C)c1ccc(C(=O)NC(=O)COC(=O)c2ccco2)cc1	-9.5	/	-2.9	/	-4.8	/
NC(=O)N(CCC(=O)O)c1ccccc1	-0.5	+	4.3	3.1	-2.9	62.9*
Cc1nc2nc[nH]c2cc1Br	-5.7	i	1.3	-1.5	-3.5	1.7
COC(=O)CSc1nc2nc(C)c(Br)cc2[nH]1	-9.3	i	-63.4	73.3*	-1.4	1.5
CCOC(=O)C1CCN(C(=O)CCc2ccc(S(=O)(=O)NCC(C)C)cc2)CC1	-3.9	i	-7.6	60.0*	0.1	-3.4
